Screens (PubChem)
The entries come from a sample that favours hits as a whole.
EZH2 inh = EZH2/PRC2 methyltransferase inhibitors, primary screen, biochemical, DELFIA time-resolved fluorescence, single point; PRC2 H3K27 methylation, DELFIA TRF, 1 h; 57,000 tested, 0.35% active; AID 651548, 2012; inhibition, % at 12.5 µM;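 active = mean inhibition of replicates at least 50% and every single replicate also reaching 50%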;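 note: dimethyl H3K27 on biotinylated H3 21-44 peptide detected by antibody; plate controls were median neutral control wells for no effect and median positive control wells for full effect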
Numbers without * were called inactive.

SMILES | EZH2 inh
CN1Cc2c(ccc3c2OCO3)[C@@H]2[C@H]1c1cc3c(cc1C[C@@H]2O)OCO3 | -11
Cc1ccnc(NC(c2ccccc2[N+](=O)[O-])c2ccc3ccc(C)nc3c2O)c1 (centres undefined) | -15
CCCCC/C=C/C/C=C/C/C=C/C/C=C/CCCC(=O)Nc1ccc(O)cc1 | 69*
CC(C)(C)ONC(=O)CN=[N+]=[N-] | 13
CC(C)=CCCN1CCC(NC(=O)[C@](O)(c2ccccc2)C2CCCC2)CC1 | -1
